Results from PubChem BioAssay (Tox21).
Records with an inconclusive call do not appear. Activity calls are given as the source filed them. Unless noted, calls come from the whole dose curve.

Legend:
[1] = biological target: Thyrotropin receptor (Homo sapiens) (UniProt P16473); test: qHTS assay to identify small molecule agonists of the thyroid stimulating hormone receptor (TSHR) signaling pathway (AID 1224843); note: nearly all actives have a fitted effect of over 45% in size
Outline: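 Screening of the Tox21 10K collection used HEK293 cells engineered with TSHR at 800 cells per well. After a 30-min room-temperature compound exposure, HTRF cAMP reagents were added and fluorescence recorded 1 h later.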

[2] = qHTS assay to identify small molecule agonists of the hypoxia (HIF-1) signaling pathway - cell viability counter screen (AID 1224844); note: nearly all actives have a fitted effect of over 50% in size
Outline: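 Cells (HRE-bla ME-180, 2,000 per well) sat 5 hrs at 37C, got compound for 17 hrs, were read for CCF4-AM FRET, and were finally lysed with CellTiter-Glo for a 30 min room-temperature luminescence read.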

[3] = qHTS assay to identify small molecule agonists of H2AX (AID 1224845; active = well fitted activation curve with a large enough effect in the signal ratio in the repeat runs, not every such curve was filed as active; the % refers to the signal ratio)
Outline: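 Phospho-H2AX Ser139 measured by HTRF (ex 320 nm; em 665 and 620 nm) after 24 hr antibody incubation. Compounds, 15 concentrations, 0.76% DMSO, were applied to CHO-K1 cells for 3hr at 37C before lysis.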

[4] = qHTS assay to identify small molecule agonists of the hypoxia (HIF-1) signaling pathway (AID 1224846; active = well fitted activation curve with a large enough effect in the signal ratio in the repeat runs, not every such curve was filed as active; the % refers to the signal ratio)
Outline: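 A low-serum medium (0.5% dialyzed FBS) holding 2,000 HRE-bla ME-180 cells per well is preincubated for 5 hrs, dosed with compounds by pintool, and kept a further 17 hrs at 37C, 5% CO2 before CCF4-AM FRET detection of beta-lactamase.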

[5] = qHTS assay to identify small molecule agonists of H2AX - cell viability counter screen (AID 1224847);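 note: wild-type CHO-K1 cells; top concentration of the series differs between compounds; nearly all actives have a fitted effect of over 30% in size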
Outline: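 After overnight plating of 1000 CHO-K1 cells per well, a 15-concentration compound series was applied for 3 hr at 37C. Luminescence from CellTiter-Glo, read following 30 min at room temperature, reflected cell viability.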

[6] = qHTS assay to identify small molecule antagonists of the estrogen related receptor (ERR) signaling pathway from Tox21 library (AID 1224848; active = well fitted curve in the direction sought with a large enough effect in the repeat runs; an effect the other way counts as inactive or inconclusive; note: nearly all actives have a fitted effect of over 50% in size)
Outline: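 Antagonist-mode screen of the Tox21 10K library in an NTP-provided ERR reporter cell line; 18 h compound exposure at 37 C, luminescence measured with ONE-Glo.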

[7] = qHTS assay to identify small molecule agonists of the estrogen related receptor (ERR) signaling pathway from Tox21 library (AID 1224849); settings: ERR reporter cell line, ONE-Glo luciferase, 18 h; at 92.4 µM (top of the series) unless noted; note: nearly all actives have a fitted effect of over 15% in size
Outline: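 Screening used an NTP-provided ERR luciferase cell line. Compounds in DMSO were added 6 h after seeding and left 18 h at 37 C before a 30 min ONE-Glo step and luminescence reading.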

[8] = qHTS RealTime-Glo MT Cell Viability Assay in HEK293 cells - 32 hour (AID 1224868; active = well fitted curve in the direction sought with a large enough effect in the repeat runs; an effect the other way counts as inactive or inconclusive; note: top concentration of the series differs between compounds; nearly all actives have a fitted effect of over 50% in size)
Outline: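 Quantitative high-throughput screen of the Tox21 10K library in HEK293: cells and RealTime-Glo reagents plated together, compound added at 5 h, luminescence monitored through 40 h at 37 C.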

[9] = A CellTox Green Cytotoxicity Assay to monitor cytotoxicity in HEK293 cells - 0 hour (AID 1224869; active = well fitted curve in the direction sought with a large enough effect in the repeat runs; an effect the other way counts as inactive or inconclusive; note: nearly all actives have a fitted effect of over 50% in size)
Outline: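 Fluorescence intensity, read at 0, 8, 16, 24, 32 and 40 h of compound treatment, reflected dye binding to DNA of dead HEK293 cells; compounds (23 nL, DMSO) were added 5 h after plating cells with reagent.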

[10] = qHTS RealTime-Glo MT Cell Viability Assay in HepG2 cells - 24 hour (AID 1224867; active = well fitted curve in the direction sought with a large enough effect in the repeat runs; an effect the other way counts as inactive or inconclusive; note: nearly all actives have a fitted effect of over 50% in size)
Outline: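 Compound treatment began 5 h after plating HepG2 cells (600/well) with NanoLuc luciferase and prosubstrate. Plates stayed at 37 C for 40 h; luminescence was captured at six time points, 0 h through 40 h.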
% is set by controls: 0 for no effect and ±100 for the full control effect.

Thyrotropin receptor (Homo sapiens), sequence (P16473 whole entry, looked up): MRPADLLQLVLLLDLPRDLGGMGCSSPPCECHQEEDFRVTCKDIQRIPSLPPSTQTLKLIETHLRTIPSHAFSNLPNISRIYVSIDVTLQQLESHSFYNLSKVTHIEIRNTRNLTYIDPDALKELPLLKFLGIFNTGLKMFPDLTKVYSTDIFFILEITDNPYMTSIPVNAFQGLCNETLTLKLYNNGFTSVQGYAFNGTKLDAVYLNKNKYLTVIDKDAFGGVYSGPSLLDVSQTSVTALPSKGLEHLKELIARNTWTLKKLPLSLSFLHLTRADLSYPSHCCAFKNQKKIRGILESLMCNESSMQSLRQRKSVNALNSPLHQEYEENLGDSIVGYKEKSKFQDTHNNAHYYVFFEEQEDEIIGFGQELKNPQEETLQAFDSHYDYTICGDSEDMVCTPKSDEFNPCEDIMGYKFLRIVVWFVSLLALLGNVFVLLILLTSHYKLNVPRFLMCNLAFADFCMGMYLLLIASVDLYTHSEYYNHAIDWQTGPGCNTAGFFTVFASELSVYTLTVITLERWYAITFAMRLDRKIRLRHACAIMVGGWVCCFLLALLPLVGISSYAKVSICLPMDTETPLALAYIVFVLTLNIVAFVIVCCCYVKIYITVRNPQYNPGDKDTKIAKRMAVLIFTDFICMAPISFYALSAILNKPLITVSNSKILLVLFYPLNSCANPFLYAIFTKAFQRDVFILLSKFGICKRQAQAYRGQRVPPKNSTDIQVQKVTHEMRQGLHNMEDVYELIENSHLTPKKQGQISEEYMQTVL

CCCOCC(C)OCC(C)O (stereo not drawn)
inactive: outcome [1] | Potency [2] | outcome [3] | outcome [4] | Potency [5] | Potency [6] | activity change, positive = activation [7] 1.4% | Potency [8] | Potency [9]

Cc1ccccc1C(=O)O
inactive: outcome [1] | Potency [2] | outcome [3] | outcome [4] | Potency [5] | outcome [10] | Potency [8] | Potency [9]

N#CCc1ccccc1[N+](=O)[O-]
inactive: outcome [1] | Potency [2] | outcome [3] | outcome [4] | Potency [5] | outcome [10] | Potency [8] | Potency [9]

CC1(C)OC(=O)Nc2ccc(Br)cc21
inactive: outcome [1] | Potency [2] | outcome [3] | outcome [4] | Potency [5] | outcome [10] | Potency [8] | Potency [9]

CCCCNc1ccccc1
inactive: outcome [1] | Potency [2] | outcome [3] | outcome [4] | Potency [5] | outcome [10] | Potency [8] | Potency [9]

CC(=O)c1ccc(C)cc1
inactive: outcome [1] | Potency [2] | outcome [3] | outcome [4] | Potency [5] | outcome [10] | Potency [8] | Potency [9]

C=CCOc1nc(OCC=C)nc(OCC=C)n1
inactive: outcome [1] | Potency [2] | outcome [3] | outcome [4] | Potency [5] | outcome [10] | Potency [8] | Potency [9]

COc1nc(C)nc(N)n1
inactive: outcome [1] | Potency [2] | outcome [3] | outcome [4] | Potency [5] | outcome [10] | Potency [8] | Potency [9]

CC(C)N1C(=O)c2ccccc2C1=O
inactive: outcome [1] | Potency [2] | outcome [3] | outcome [4] | Potency [5] | outcome [10] | Potency [8] | Potency [9]

Cc1ccc(N)cc1[N+](=O)[O-]
inactive: outcome [1] | Potency [2] | outcome [3] | outcome [4] | Potency [5] | outcome [10] | Potency [8] | Potency [9]

C1CCCCCCCCCCC1
inactive: activation [1] -4.17% [at 19 µM] | activity change, negative = cytotoxicity [2] 3.97% [at 15.8 µM] | activation (H2AX phosphorylation) [3] 1.29% [at 31.6 µM] | activation [4] 0.351% [at 15.8 µM] | activity change, negative = cytotoxicity [5] 0.456% [at 31.6 µM] | activity, negative = inhibition [6] -2.47% [at 19 µM] | activity change, positive = activation [7] -0.61% [at 19 µM] | cytotoxicity [9] -14.8% [at 15.8 µM]

O=[N+]([O-])c1ccc(CCO)cc1
inactive: outcome [1] | Potency [2] | outcome [3] | outcome [4] | Potency [5] | outcome [10] | Potency [8] | Potency [9]

O=C1CC2(CCCC2)CC(=O)N1
inactive: outcome [1] | Potency [2] | outcome [3] | outcome [4] | Potency [5] | outcome [10] | Potency [8] | Potency [9]

OCC(CO)(CO)COCC(CO)(CO)CO
inactive: outcome [1] | Potency [2] | outcome [3] | outcome [4] | Potency [5] | outcome [10] | Potency [8] | Potency [9]

CCCCC=O
inactive: outcome [1] | Potency [2] | outcome [3] | outcome [4] | Potency [5] | outcome [10] | Potency [8] | Potency [9]

COc1cc(O)cc(O)c1
inactive: outcome [1] | Potency [2] | outcome [3] | outcome [4] | Potency [5] | outcome [10] | Potency [8] | Potency [9]

CCCc1ccc(N)cc1
inactive: outcome [1] | Potency [2] | outcome [3] | outcome [4] | Potency [5] | outcome [10] | Potency [8] | Potency [9]

COCCOC(=O)CC#N
inactive: outcome [1] | Potency [2] | outcome [3] | outcome [4] | Potency [5] | outcome [10] | Potency [8] | Potency [9]

CC/C=C\C#N
inactive: outcome [1] | Potency [2] | outcome [3] | outcome [4] | Potency [5] | outcome [10] | Potency [8] | Potency [9]

OCC(O)[C@@H](O)[C@H](O)[C@H](O)CO[C@H]1O[C@H](CO)[C@@H](O)[C@H](O)[C@H]1O (stereo partly drawn)
inactive: outcome [1] | Potency [2] | outcome [3] | outcome [4] | Potency [5] | outcome [10] | Potency [8] | Potency [9]

Cc1cc(C)cc(OCC2CNC(=O)O2)c1 (stereo not drawn)
inactive: outcome [1] | Potency [2] | outcome [3] | outcome [4] | Potency [5] | outcome [10] | Potency [8] | Potency [9]

CCOC(=O)Nc1ccc2c(c1)N(C(=O)CCN1CCOCC1)c1ccccc1S2
inactive: outcome [1] | Potency [2] | outcome [3] | outcome [4] | Potency [5] | outcome [10] | Potency [8] | Potency [9]

CCCc1ccccc1O
inactive: outcome [1] | Potency [2] | outcome [3] | outcome [4] | Potency [5] | outcome [10] | Potency [8] | Potency [9]

O=C1OC(=O)c2cc([N+](=O)[O-])ccc21
inactive: outcome [1] | Potency [2] | outcome [3] | outcome [4] | Potency [5] | outcome [10] | Potency [8] | Potency [9]

CCCCCC[C@@H](CCC)C(=O)O
inactive: outcome [1] | Potency [2] | outcome [3] | outcome [4] | Potency [5] | activity change, positive = activation [7] -23% [at 42.5 µM] | outcome [10] | Potency [8] | Potency [9]

CCC(=O)c1cccc(Cl)c1
inactive: outcome [1] | Potency [2] | outcome [3] | outcome [4] | Potency [5] | outcome [10] | Potency [8] | Potency [9]

O=C(CCOCCOCCOCCOCCC(=O)Nc1c(I)cc(I)c(C(=O)O)c1I)Nc1c(I)cc(I)c(C(=O)O)c1I
inactive: outcome [1] | Potency [2] | outcome [3] | outcome [4] | Potency [5] | outcome [10] | Potency [8] | Potency [9]
